The source of these data is PubChem BioAssay (EPA / NIEHS).

Read-out in experiment [1]: Monokine induced gamma interferon (MIG), CXCL9 (gene 4283)
Nature of the experiment: BSK_hDFCGF_MIG: BioMAP Diversity Plus: hDFCGF Assay for Monokine induced gamma interferon (MIG) Biomarker Activity (AID 2283063). The note with it: primary human foreskin fibroblasts; actives raise or lower the signal. In a few lines:
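Endpoint derived by bidirectional fitting relative to DMSO; MIG quantified via ELISA in primary human foreskin fibroblasts harvested 24 h after dosing.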

Read-out in experiment [2]: Matrix Metallopeptidase 1 (MMP1), MMP1 (gene 4312)
Nature of the experiment: BSK_hDFCGF_MMP1: BioMAP Diversity Plus: hDFCGF Assay for Matrix Metallopeptidase 1 (MMP1) Biomarker Activity (AID 2283064). The note with it: primary human foreskin fibroblasts; actives raise or lower the signal. In a few lines:
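hDFCGF primary fibroblasts (human foreskin); chemical added; 24 h; MMP1 by ELISA; bidirectional fit vs DMSO.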

Read-out in experiment [3]: Vascular cell adhesion molecule 1 (VCAM1), VCAM1 (gene 7412)
Nature of the experiment: BSK_hDFCGF_VCAM1: BioMAP Diversity Plus: hDFCGF Assay for Vascular cell adhesion molecule 1 (VCAM1) Biomarker Activity (AID 2283065).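 For AC50: VCAM-1 protein level quantified by ELISA after 24 h chemical exposure.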 The note with it: primary human foreskin fibroblasts; actives raise or lower the signal. In a few lines:
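Measured after 24 h chemical treatment of primary human skin fibroblasts, VCAM-1 was detected by ELISA and concentration-response analysed in both directions versus DMSO vehicle.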

Read-out in experiment [4]: Plasminogen activator inhibitor-1 (PAI1), SERPINE1 (gene 5054)
As to the kind of experiment: BSK_hDFCGF_PAI1: BioMAP Diversity Plus: hDFCGF Assay for Plasminogen activator inhibitor-1 (PAI1) Biomarker Activity (AID 2283066). The conditions noted are these: primary human foreskin fibroblasts; actives raise or lower the signal. In a few lines: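 Primary dermal fibroblasts (human foreskin), hDFCGF system; compound 24 h; PAI-1 by ELISA; bidirectional fit vs DMSO control.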

Read-out in experiment [5]: Intercellular Adhesion Molecule 1 (ICAM1), ICAM1 (gene 3383)
Nature of the experiment: BSK_KF3CT_ICAM1: BioMAP Diversity Plus: KF3CT Assay for Intercellular Adhesion Molecule 1 (ICAM1) Biomarker Activity (AID 2283067). The conditions noted are these: primary human keratinocytes with fibroblasts; actives raise or lower the signal. In a few lines:
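Bidirectional curve fitting against a DMSO baseline was applied to ICAM-1 ELISA signal from primary human skin co-cultures harvested 24 h after treatment, with SRB staining of parallel wells for overt cytotoxicity.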

Read-out in experiment [6]: Interferon-gamma inducible Protein 10 (IP10), CXCL10 (gene 3627)
As to the kind of experiment: BSK_KF3CT_IP10: BioMAP Diversity Plus: KF3CT Assay for Interferon-gamma inducible Protein 10 (IP10) Biomarker Activity (AID 2283068). The note with it: primary human keratinocytes with fibroblasts; actives raise or lower the signal. In a few lines: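 KF3CT co-culture (keratinocytes + foreskin fibroblasts), 24 h compound, IP-10 by ELISA; bidirectional fit vs DMSO baseline.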

Experiment [7] is described as follows: BSK_KF3CT_SRB: Viability Assessment in the BioMAP Diversity Plus: KF3CT Assay (AID 2283069).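 Note: total protein by sulforhodamine B staining as a cytotoxicity measure; read 24 h after compound addition; fitted for both signal gain and loss against DMSO baseline.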 The note with it: primary human keratinocytes with fibroblasts. Summed up:
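Keratinocytes co-cultured with foreskin fibroblasts (human primary); chemical added, 24 h; fix 10% TCA, stain 0.1% SRB, A560. Bidirectional fit vs DMSO.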

Read-out in experiment [8]: Interleukin-1 alpha (IL1a), IL1A (gene 3552)
Nature of the experiment: BSK_KF3CT_IL1a: BioMAP Diversity Plus: KF3CT Assay for Interleukin-1 alpha (IL1a) Biomarker Activity (AID 2283070). The conditions noted are these: primary human keratinocytes with fibroblasts; actives raise or lower the signal. In a few lines:
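Chemicals were dosed onto co-cultured human keratinocytes and foreskin fibroblasts, IL-1a was quantified by ELISA at 24 h, and activity was fitted in both directions relative to DMSO controls.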

Read-out in experiment [9]: TIMP metallopeptidase inhibitor 2 (TIMP2), TIMP2 (gene 7077)
Nature of the experiment: BSK_KF3CT_TIMP2: BioMAP Diversity Plus: KF3CT Assay for TIMP metallopeptidase inhibitor 2 (TIMP2) Biomarker Activity (AID 2283071). The note with it: primary human keratinocytes with fibroblasts; actives raise or lower the signal. Summed up:
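Cells: human keratinocytes co-cultured with foreskin fibroblasts. Treat with chemical, 24 h. Measure TIMP-2 by ELISA; fit curves bidirectionally vs DMSO baseline.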

Read-out in experiment [10]: Matrix Metallopeptidase 9 (MMP9), MMP9 (gene 4318)
Nature of the experiment: BSK_KF3CT_MMP9: BioMAP Diversity Plus: KF3CT Assay for Matrix Metallopeptidase 9 (MMP9) Biomarker Activity (AID 2283074).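 For AC50: MMP9 protein level quantified by ELISA in the co-culture.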 The conditions noted are these: primary human keratinocytes with fibroblasts; actives raise or lower the signal. In a few lines:
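Human keratinocyte/foreskin fibroblast co-culture; compound added; 24 h; MMP-9 by ELISA; bidirectional fit vs DMSO baseline.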

SMILES strings stand for the structures. Values joined by “and” are separate entries in the source; they are usually repeats but may differ in a detail not shown here. Equal values may be shown once. Some compounds were tested as several samples or in several runs, with calls that do not always agree. Active and inactive are the calls of the source. Rule for the calls: active = hit-call score of the fitted dose curve at least 0.9, where 1 is the maximum; inactive = score below 0.9.

Regarding `CCCCC(CC)COCC1CO1` (stereo unspecified), the result in experiment [1], in experiment [2], in experiment [3], in [4], in experiment [5] and in experiment [6] was inactive. Also, the result in experiment [7], in [8], in experiment [9] and in experiment [10] was inactive.
For the compound `CC1OC1C1CCC2(C)OC2C1` (stereo unspecified), the result in [1], in experiment [2], in experiment [3], in experiment [4], in experiment [5] and in experiment [6] was inactive. Moreover, the result in experiment [7], in experiment [8], in experiment [9] and in experiment [10] was inactive.
Take `COc1ccc2nc(N)sc2c1`: the result in experiment [1], in [2], in [3], in [4], in experiment [5] and in experiment [6] was inactive. The result in [7], in experiment [8], in experiment [9] and in experiment [10] was inactive.
For `CC(C)C(=O)C(C)C`, the outcome in experiment [1], in experiment [2], in experiment [3], in experiment [4], in [5] and in [6] was inactive. For the same compound, the result in experiment [7], in experiment [8], in experiment [9] and in experiment [10] was inactive.
For `O=C(c1ccc(O)cc1)c1ccc(O)cc1O`, the result in experiment [1], in experiment [3], in [4], in experiment [5], in experiment [6] and in experiment [7] was inactive. The result in experiment [8] and in [9] was inactive. In addition, the AC50 in [2] was 6.99 µM (active) and 20 µM (active); in experiment [3] it was 16.6 µM (active); in experiment [10], 18.4 µM (active) and 11.2 µM (active).
With `CN1C(=O)N(C)C(O)C1O` (stereo unspecified), the result in experiment [1], in experiment [2], in experiment [3], in experiment [4], in experiment [5] and in [6] was inactive. Also, the outcome in experiment [7], in experiment [8], in experiment [9] and in experiment [10] was inactive.
With `CCOc1nc(F)cc2nc(S(=O)(=O)Nc3c(Cl)cccc3C(=O)OC)nn12`, the outcome in [1], in experiment [2], in [3], in experiment [4], in experiment [5] and in experiment [6] was inactive. For the same compound, the result in experiment [7], in experiment [8], in experiment [9] and in experiment [10] was inactive.
With `CCO[Si](C)(OCC)OCC`, the outcome in experiment [1], in experiment [2], in experiment [3], in experiment [4], in experiment [5] and in [6] was inactive. The result in experiment [7], in experiment [8], in [9] and in [10] was inactive.
`O=c1c2ccccc2oc2ccccc12`: the outcome in [1], in [2], in experiment [3], in [4], in experiment [5] and in experiment [6] was inactive. Moreover, the result in [7], in [8], in [9] and in [10] was inactive.
As for `O=Nc1ccc(O)cc1`, the result in [1], in [2], in [3], in experiment [4], in experiment [5] and in experiment [6] was inactive. Further, the result in experiment [7], in experiment [8], in experiment [9] and in [10] was inactive.
As for `CC(C)(c1cc(Br)c(OCCO)c(Br)c1)c1cc(Br)c(OCCO)c(Br)c1`, the AC50 is 13.1 µM (active) in experiment [1]; 7.21 µM (active) in experiment [3]; 16.2 µM (active) in experiment [4]; 16.2 µM (active) in [5]; 9.81 µM (active) in experiment [6]; 9.41 µM (active) in experiment [7]. The AC50 in experiment [8] was 12.1 µM (active); in experiment [9] it was 16.2 µM (active); in experiment [10] it was 7.47 µM (active). For the same compound, in experiment [2], the result was inactive.
Regarding `CCCCCCCCc1ccc(Nc2ccc(CCCCCCCC)cc2)cc1`, the outcome in [1], in experiment [2], in experiment [3], in [4], in experiment [5] and in experiment [6] was inactive. The outcome in experiment [7], in [8], in [9] and in experiment [10] was inactive.
With `C=CC(=O)OCC(Br)CBr` (stereo unspecified), the AC50 in experiment [1] was 6.57 µM (active); in [2] it was 11.8 µM (active); in experiment [3] it was 1.65 µM (active); in [4], 8.55 µM (active); in experiment [5] it was 25.2 µM (active); in [6], 30 µM (active). Moreover, the AC50 in experiment [7] is 33.8 µM (active); in [8] it was 32.2 µM (active); in [9] it was 32 µM (active); in [10], 28.1 µM (active).
Take `Nc1ccc(N)c(Cl)c1`: the AC50 is 17.2 µM (active) and 17.5 µM (active) in experiment [1]; 34.5 µM (active) and 33 µM (active) in experiment [2]; 13 µM (active) and 17.1 µM (active) in [3]; 26.4 µM (active) and 31.4 µM (active) in [4]; 8.84 µM (active) and 11.4 µM (active) in experiment [8]; 20 µM (active) and 18.3 µM (active) in [10]. Besides, the outcome in experiment [5], in experiment [6], in experiment [7] and in [9] was inactive.
In the case of `C/C=C\C/C=C/CCCCCCCCOC(C)=O`, the AC50 was 28.3 µM (active) in experiment [1]; 32.9 µM (active) in experiment [2]; 24.6 µM (active) in [3]; 28.9 µM (active) in experiment [4]; 24.6 µM (active) in [5]; 39.4 µM (active) in experiment [6]. For the same compound, the AC50 was 26.3 µM (active) in experiment [8], 20 µM (active) in experiment [9] and 29.5 µM (active) in experiment [10]. Also, the outcome in [7] was inactive.
For the compound `N#[N+]c1ccc2c(S(=O)(=O)[O-])cccc2c1O`, the result in experiment [1], in experiment [2], in [3], in experiment [4], in experiment [5] and in experiment [6] was inactive. The result in [7], in experiment [8], in experiment [9] and in experiment [10] was inactive.
For the compound `O=C(Cl)c1cc(C(=O)Cl)cc(C(=O)Cl)c1`, the AC50 in experiment [1] is 16.1 µM (active); in experiment [2] it was 31.9 µM (active); in experiment [3], 15.2 µM (active); in experiment [4], 29.8 µM (active); in [5] it was 30.8 µM (active); in experiment [6], 35 µM (active). For the same compound, the AC50 in experiment [7] was 33.2 µM (active); in experiment [8], 33.8 µM (active); in experiment [9] it was 25.2 µM (active); in experiment [10] it was 32.3 µM (active).
Take `CCCCC/C=C\C/C=C\CCCCCCCC(=O)OC`: the AC50 in experiment [1] is 35.3 µM (active); in [2], 33.4 µM (active); in [3] it was 26.9 µM (active); in [4], 28.9 µM (active); in experiment [5], 31.4 µM (active); in experiment [6], 29 µM (active). The AC50 in experiment [7] is 31 µM (active); in [8] it was 26.9 µM (active); in [9], 30 µM (active); in experiment [10], 26.7 µM (active).
